According to PubChem BioAssay (NCI):
The panel holds about 83,000 compounds, 20% with a hit somewhere; the sample as a whole holds those more often.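 Method: cells in 96-well plates; compound added at one concentration; 48 h incubation; percent growth measured; values under 10 scored active.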 Values without a mark were called inactive. Activity calls are given as the source filed them.

Tests used:
Test in all cases: NCI-60 one-dose screen, 48 h (100 = growth as untreated, 0 = no growth, -100 = all killed)
T-47D breast = conditions: 10 µM unless noted
BT-549 breast = conditions: 10 µM unless noted
MDA-MB-435 melanoma = conditions: 10 µM unless noted
SW-620 colon = conditions: 10 µM unless noted
MCF7 breast = conditions: 10 µM unless noted
HCT-116 colon = conditions: 10 µM unless noted
HCC-2998 colon = conditions: 10 µM
KM12 colon = conditions: 10 µM unless noted

| Structure (SMILES) | growth (T-47D breast) | growth (BT-549 breast) | growth (MDA-MB-435 melanoma) | growth (SW-620 colon) | growth (MCF7 breast) | growth (HCT-116 colon) | growth (HCC-2998 colon) | growth (KM12 colon) |
| --- | --- | --- | --- | --- | --- | --- | --- | --- |
| C=C1C(=O)O[C@H]2[C@H]1CC/C(CNC(=O)c1cc3cc(OC)ccc3[nH]1)=C\CC[C@@]1(C)O[C@@H]21 | -46.3% (active) | -68.1% (active) | -48.1% (active) | -72.3% (active) | -29.6% (active) | -81.3% (active) | -90.3% (active) | 25.4% |
| O=C1/C(=C\c2cccc(OCCCCCOc3ccc(Cl)cc3)c2)N=C2SCCCN12 | 26.4% | 57.4% | 46.1% | 86.2% | 68.5% | 52.7% | 71% | 48.2% |
| C=CCCCC(=O)CCC(=O)OCC1O[C@@H](O[C@@H]2C(O)[C@@H](OC(C)=O)C(C)O[C@H]2O[C@H](CC=C)CCCCC)C(O)[C@@H](OC(=O)/C(C)=C/C)[C@@H]1OC(=O)/C=C/c1ccccc1 (some centres not stated) | -5.16% (active) | 16.7% | 9.15% (active) | 30.6% | 17.6% | 13.7% | 44.1% | 22.3% |
| CCOC(=O)C1=C(C)N=C2Sc3cccc(OC)c3N2[C@H]1c1ccccn1 | 96.5% | 101% | 110% | 102% | 97% | 94.9% | 93.2% | 96.6% |
| CCN(CC)Cc1cc(Nc2cc(C(F)(F)F)c(C#N)c3nc4ccccc4n23)ccc1O | -1.95% (active) | 8.37% (active) | 16.9% | 14.7% | 8.72% (active) | 4.67% (active) | 20.2% | 10.8% |
| CC(C)(C)c1cnc(CSc2cnc(NC(=O)C3CCNCC3)s2)o1 | -7.81% (active) | 0.761% (active) | -58.7% (active) | 5.06% (active) | 3.72% (active) | 2.22% (active) | 0.238% (active) | 3.58% (active) |
| COc1cc2c3c(c1)nc(C)n3CCC2 | 95.8% | 94.2% | 100% | 107% | 99.5% | 92.8% | 99.8% | 108% |
| CN(C)CCn1c(=O)c2c3cc4c(cc3n(CCN(C)C)c2c2ccc(Cl)cc21)OCO4 | 57.2% | 63.6% | 70.7% | -14.7% (active) | 21.3% | -79.4% (active) | 81.7% | 45.1% |
| Cc1cc2c(-c3nc4ccccn4c3N)c(O)c(O)cc2c(O)c1-c1c(C)cc2c(-c3nc4ccccn4c3N)c(O)c(O)cc2c1O | 14.6% | 21.2% | 13.4% | 22.7% | 10.7% | 9.9% (active) | 30.7% | 22.1% |
| O=C1NC(=O)[C@@H](c2cn3c4c(cccc24)CCC3)[C@@H]1c1c[nH]c2ccccc12 | 24.3% | 16.2% | -13.2% (active) | 27.5% | 19.5% | 2.94% (active) | 18.4% | 4.42% (active) |
| CCn1c(-c2nonc2N)nc2c(C#CC(C)(C)O)ncc(OC[C@H]3CCCNC3)c21 | 66.7% | 49.6% | 75.3% | 46.1% | 15.6% | 44.5% | 81.4% | 35.9% |
| COC(=O)CCCNc1c(-c2c(O)c(O)cc3c(O)c(-c4c(C)cc5c(-c6nc7ccccn7c6NCCCC(=O)OC)c(O)c(O)cc5c4O)c(C)cc23)nc2ccccn12 | 26.1% | 16% | 20.7% | 60.1% | 18.2% | 7.23% (active) | 71.6% | 31.8% |
| Cc1nc2cc(-c3nn(C(C)C)c4ncnc(N)c34)ccc2o1 | -39.9% (active) | -14.5% (active) | -20.5% (active) | 2.48% (active) | -4.42% (active) | 7.77% (active) | -8.93% (active) | 0.531% (active) |
| N#CC[C@H](C1CCCC1)n1cc(-c2ncnc3[nH]ccc23)cn1 | 72% | 77.9% | 69.8% | 73.2% | 41.5% | 39.4% | 85.8% | 19.1% |
| CC(C)[C@@H]1CC[C@@H]2[C@@H]1[C@H](OC(=O)/C=C/c1ccccc1)[C@]1(C(C)C)C[C@@H](OC(=O)CO)[C@@]2(C)O1 | 52.2% | 20.5% | 101% | 99.4% | 71.7% | 65.2% | 79.9% | 82.6% |
| CC/C(=C(\c1ccc(OCCN2CCCCCCC2)cc1)c1ccc(OC(=O)C2CCCCC2)cc1)c1ccc(Cl)cc1 | 77.4% | 116% | 99.8% | 95.5% | 48.5% | 87.3% | 109% | 97.1% |
| O=C1CC(c2ccc(Cl)cc2)c2ncn(-c3cccc(Cl)c3)c2N1 (configuration not stated) | 68.7% | 52.5% | -16.8% (active) | 26% | 61.2% | 19.1% | 77.4% | 54.1% |
| CC12O[C@H](C[C@@H](OC(=O)CCC(=O)O)[C@H]1O)n1c3ccccc3c3c4c(c5c6ccccc6n2c5c31)C(=O)NC4=O | 35.8% | -1.04% (active) | 8.34% (active) | 36.2% | 19.2% | 35.6% | 41.3% | 15.4% |
| O=c1[nH]c(N2CCOCC2)nc2scc(-c3ccccc3)c12 | 80.7% | 92.4% | 91.7% | 110% | 92.2% | 98.3% | 106% | 97.6% |
| CNC(=O)c1cccc2cc(Oc3ccnc4cc(OCC5(N)CC5)c(OC)cc34)ccc12 | 92.2% | 59.7% | 24.1% | 46.9% | 49.1% | 33.2% | 92% | 45.9% |
| O=CC(OC(=O)c1ccccc1)C(OC(=O)c1ccccc1)C(COC(c1ccccc1)(c1ccccc1)c1ccccc1)OC(=O)c1ccccc1 (configuration not stated) | 25.6% | 65.6% | 45.7% | -37.6% (active) | 36.6% | 7.51% (active) | 96.6% | 61% |
| Cn1cc(-c2cnn3c(N)c(Br)c([C@@H]4CCCNC4)nc23)cn1 | 59.8% | 52.1% | 39.1% | 63.8% | 31.5% | 35.8% | 53.7% | 18.4% |
| CCN1CCN(CCCN(C[C@H]2Cc3ccccc3CN2)[C@H]2CCCc3cccnc32)CC1 | 103% | 79.7% | 105% | 89.6% | 100% | 76.4% | 102% | 87.1% |
| Cc1cc(Nc2ncnc3ccc(NC4=NC(C)(C)CO4)cc23)ccc1Oc1ccn2ncnc2c1 | 32.3% | 42.4% | 43.9% | 18.2% | 21.4% | 16.1% | 18.9% | 21.3% |
| C=CC(=O)Nc1cc2c(Nc3ccc(F)c(Cl)c3)ncnc2cc1C#CC(C)(C)N1CCN(C)CC1 | -81.5% (active) | -94% (active) | -98.1% (active) | -78% (active) | -65.2% (active) | -92.6% (active) | -81.5% (active) | -90.2% (active) |
| CSc1nc2ncnc(SC)c2[nH]1 | 105% | 93.3% | 100% | 109% | 93.1% | 81.4% | 113% | 106% |
| COc1ncc(-c2ccc3nccc(-c4ccnnc4)c3c2)cc1NS(=O)(=O)c1ccc(F)cc1F | -25.3% (active) | -31.7% (active) | -78% (active) | -30.9% (active) | 8.48% (active) | -48.7% (active) | -78.4% (active) | -60.5% (active) |
| CCCCN1CCCC[C@@H]1C(=O)N[C@H](C(=O)N(C)[C@H](CCc1nc(C(=O)N[C@@H](Cc2ccccc2)C[C@H](C)C(=O)OC)cs1)C(C)C)C(C)C | 45.3% | 52.3% | -6.94% (active) | 85.3% | 35.6% | 41.5% | 67.6% | 47.7% |
| O=C(NO)c1ccc(Cn2c(=O)n(CCc3ccccc3)c(=O)c3ccccc32)cc1 | 29% | 52.4% | 19.1% | 20.9% | 27.9% | 4.18% (active) | 62.5% | 25.2% |
